# From PubChem
# Compounds with a hit are over-represented: about 19% of the library has one in this group of screens.
# DT40 TDP1 no CPT: qHTS for Inhibitors of human tyrosyl-DNA phosphodiesterase 1 (TDP1): qHTS in cells in absence of CPT; DT40 Tdp1-/- hTDP1 cells, no CPT, ATP luminescence, 48 h; 420,000 tested, 15% active; AID 686978, 2013; Potency, µM (top dose mostly 46.2 µM), inactives show at the highest dose activity change, negative = growth inhibition, hits mostly inhibitors; further: nearly all actives have a fitted effect of over 55% in size
#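 Chicken DT40 Tdp1-/- cells complemented with human TDP1, screened without camptothecin (DMSO vehicle only), 400 cells/well. Compounds pin-transferred, cells incubated at 37 °C for at least 48 hr. Growth read as ATP-dependent luminescence (CellTiter-Glo, 30 min at RT).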
# HT1080 IDH1KD tx: HT-1080 IDH1 knockdown cell toxicity (counter line); HT-1080 IDH1 knockdown viability, ATP luminescence, 48 h; 360,000 tested, 2% active; Potency, µM (series often up to 46.1 µM), without a hit: at the top dose activity, negative = toxicity, actives largely listed as cytotoxic;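 further: 0% = DMSO wells and -100% = cell-free medium wells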
#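 Knockdown cells (IDH1KD HT-1080) received compounds 2 h after plating at 750 cells/well and were kept 48 h at 37 °C in 5% FBS RPMI. A CellTiter-Glo luminescence read gave % activity for curve fitting.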
# DT40 TDP1 CPT: growth inhibition of DT40 Tdp1-/-;hTDP1 cells with camptothecin (screen for TDP1 inhibitors); Potency, µM (doses to about 46.2 µM), for inactives: at the top dose activity change, negative = growth inhibition, usual class: inhibitors; AID 686979; 420,000 tested, 12% active; chicken DT40 Tdp1-/-;hTDP1 cells + 20 nM CPT, ATP luminescence, 48 h; further: nearly all actives have a fitted effect of over 55% in size
#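 Chicken DT40 Tdp1-/- cells complemented with human TDP1, 400 cells/well, exposed to compounds plus 20 nM camptothecin for at least 48 h at 37 C; viability read as ATP content by CellTiter-Glo luminescence.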
# HT1080NT lethal: kills 2HG-producing HT-1080-NT fibrosarcoma cells; Potency, µM (titrated, usually from 46.1 µM), inactives show at the highest dose activity, negative = less viability, most hits filed as cytotoxic; 360,000 tested, 1.6% active; HT-1080-NT fibrosarcoma viability, CellTiter-Glo ATP luminescence, 48 h;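 further: NT is the 2HG producing partner of a matched IDH1 knockdown line; 0% = DMSO-treated cells and -100% = media-only wells without cells; nearly all actives have a fitted effect of over 55% in size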
#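 750 cells/well, RPMI + 5% FBS; 2 h settle, compound pin-transfer, 48 h at 37 degrees C. CellTiter-Glo 10 min RT, luminescence. Normalized to DMSO and media-only wells.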
# KB-3-1 tox: kills parental KB-3-1 adenocarcinoma cells; KB-3-1 viability, CellTiter-Glo ATP luminescence, 72 h; Potency, µM (top dose mostly 46.1 µM), usual class: cytotoxic; 400,000 tested, 1.4% active; further: nearly all actives have a fitted effect of over 60% in size
#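 Cytotoxicity in the drug-sensitive parental line KB-3-1 was scored as loss of CellTiter-Glo luminescence following 72 h incubation with compound. Values come from curve fitting of normalized concentration-response data.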
# KB-V1 MDR tox: kills drug-selected multidrug resistant KB-V1 cells; KB-V1 MDR cells viability, CellTiter-Glo, 72 h; Potency, µM (highest dose often 46.1 µM), actives largely listed as cytotoxic; 400,000 tested, 3.4% active; further: nearly all actives have a fitted effect of over 60% in size
#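 Following 72 h at 37 degrees C with compound, KB-V1 cell viability was read by CellTiter-Glo luminescence, medium being phenol-red-free DMEM plus 10% FBS; concentration-response parameters came from normalized, curve-fitted qHTS data.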
# * marks the source's active call; other numbers are inactive results; i = inactive; ? = inconclusive; nt = not tested or not shown; [ ] = remark or other dose. The call rests on the fitted dose curve; in most records, active means well fitted curve in the direction sought with a large enough effect; inconclusive means small, poorly fitted or top-dose-only effect, or another doubt; inactive means no such curve, though single readings can be large; an effect the other way counts as inactive or inconclusive. Unless noted, on the % scale 0 is the no-effect control and ±100 the full control effect; potency means the concentration at half of the fitted maximal effect.
SMILES,DT40 TDP1 no CPT,HT1080 IDH1KD tx,DT40 TDP1 CPT,HT1080NT lethal,KB-3-1 tox,KB-V1 MDR tox
Cc1ccc(-c2noc(C3CCCN(C(=O)c4cccc([N+](=O)[O-])c4)C3)n2)o1 (stereo not drawn),-19.1%,-0.8%,?,-3.9%,i,i
Cc1cc(C)c(/C=N/NC(N)=O)c(C)c1/C=N/NC(N)=O,-1.0%,11.1%,4.1%,4.6%,3.66µM*,?
Cc1cc(C)c(S(=O)(=O)N2CCN(C)CC2)c(C)c1,-29.6%,-0.7%,-1.4%,8.2%,i,?
COc1ccc(C2c3c(n(C)c4ccccc34)C(=O)N2CC(=O)Nc2c(C)cc(C)cc2C)cc1 (stereo not drawn),?,nt,?,nt,i,i
Cc1ccc(C(C(=O)NC2CCCC2)N(C(=O)Cc2cccs2)c2ccc(C)c(C)c2)o1 (stereo not drawn),22.4µM*,?,?,0.0%,i,20.6µM*
COc1cccc(/C=N/NC(=O)CNC(=O)COc2ccccc2)c1O,7.31µM*,?,6.51µM*,?,i,i
COc1ccc(C2C(C(=O)Nc3ccccc3OC)=C(C)Nc3c(C(=O)Nc4ccccc4)cnn32)c(OC)c1 (stereo not drawn),?,nt,20.6µM*,nt,nt,nt
CC(C)c1ccc(OCC(=O)NC2CCCC2)cc1,16.4%,15.1%,2.0%,25.8%,i,i
Cc1cc2nn(-c3cccc4ccccc34)nc2cc1N,18.4µM*,1.0%,20.6µM*,4.8%,i,i
COc1ccc(C2=CSC3=NCCN23)cc1OC,?,-12.1%,5.4%,0.3%,i,i
COc1ccc(S(=O)(=O)N2CCCCC2)cc1NC(=O)CCc1nc2ccccc2c(=O)[nH]1,-28.6%,-12.1%,-21.7%,-15.0%,i,i
Cc1ccc(S(=O)(=O)N2CCN(C(=O)CN3CCOCC3)C2c2ccccc2)cc1 (stereo not drawn),16.4µM*,-20.2%,?,-4.7%,i,i
O=C(N[C@H]1CCC(=O)N([C@H](CSc2ccc(Br)cc2)Cc2ccccc2)CC1)OCc1ccccc1,18.4µM*,-1.3%,?,0.0%,?,i
C=CCn1c(SCC(=O)c2ccc(O)c(O)c2)nnc1-c1cccnc1,7.3%,-12.9%,-15.6%,-3.8%,i,i
FC(F)(F)c1cc(CCN2CCNC[C@@H]2c2ccccc2)cc(C(F)(F)F)c1,?,-11.7%,16.4µM*,0.0%,i,i
COc1ccc(-c2cc(C(=O)Nc3ccc(S(N)(=O)=O)cc3)c3ccccc3n2)cc1OC,?,?,-9.8%,-22.0%,i,i
O=S1(=O)[C@H]2C[C@H](CO)O[C@@]2(CO)CN1Cc1ccc(-c2cccc(Cl)c2)cc1,?,-3.2%,20.6µM*,-4.4%,i,i
CSCCC(c1nnnn1C(C)(C)C)N1CCN(C/C=C/c2ccccc2)CC1 (stereo not drawn),?,1.6%,?,7.2%,i,i
Cn1c(=O)n(Cc2ccc(F)cc2)c(=O)c2c1nc1n2CCCN1C1CCCCC1,20.6µM*,4.3%,23.1µM*,6.9%,?,i
O=C(NC1CC1)c1ccc(C2SCC(=O)N2Cc2ccccc2)cc1 (stereo not drawn),-8.9%,0.2%,-20.9%,-1.5%,i,i
NC(=O)c1c(/N=C/c2cccnc2)sc2c1CCCC2,?,-20.2%,?,-24.2%,i,i
O=C(O)CC/C(=N\Nc1ccc(Cl)cc1)c1cccs1,-14.3%,-17.9%,-10.2%,-17.5%,i,i
CCOc1ccc(Oc2c(/C=N/NC(C)=O)c(C)nn2-c2ccccc2)cc1,?,-13.2%,-17.7%,-8.5%,i,i
Cc1ccc(-c2nnc(SCC(=O)N3CCOCC3)nc2-c2ccc(C)cc2)cc1,?,-18.4%,20.6µM*,-3.9%,i,i
O=S(CC(O)(c1ccccc1)c1ccccc1)CC(O)(c1ccccc1)c1ccccc1,18.4µM*,?,18.4µM*,?,?,?
SMILES,DT40 TDP1 no CPT,HT1080 IDH1KD tx,DT40 TDP1 CPT,HT1080NT lethal,KB-3-1 tox,KB-V1 MDR tox
FC(F)(F)c1cc(Nc2ccccc2)nc(-c2ccccn2)n1,25.9µM*,15.0%,?,6.9%,i,i
CCNC(=S)NNC(=O)c1csc(C(C)C)c1,-16.2%,3.1%,-1.0%,-0.6%,?,20.6µM*
Cc1ccc(CCC(=O)Nc2ccc(Cl)cc2)o1,-4.5%,?,-18.2%,?,i,i
CCOc1ccccc1NC(=O)CCCNC(=O)c1ccc(Cl)cc1,-15.8%,-1.8%,7.3%,-1.5%,i,?
Cc1ccc(-c2noc(C3CCCN(C(=O)c4cccc(F)c4)C3)n2)cc1 (stereo not drawn),29.1µM*,-8.1%,?,-11.5%,i,i
C=Cc1ccc(CC2(C)C(=O)Nc3ccc(Cl)cc32)cc1 (stereo not drawn),-27.1%,-26.8%,-12.2%,-27.7%,i,i
COCCC(=O)NNS(=O)(=O)c1ccc(Cl)cc1,0.8%,2.6%,-14.7%,0.2%,i,i
CCCCCCCNC(=O)C1(CC2CC(c3cccc(Br)c3)=NO2)CCN(C(=O)Cc2ccc(F)cc2)CC1 (stereo not drawn),16.4µM*,-3.4%,?,-5.3%,i,i
